Measurements taken from the supplement of paper PMC11732987, “Enantioselective OTUD7B fragment discovery through chemoproteomics screening and high-throughput optimisation” (Communications Chemistry, 2025).

Columns and labels:
Assay in all cases: log2 ratio of Biotin-Ahx-Ub-VS probe labelling (fragment/DMSO); higher = less target engagement (more negative = stronger competition), active = hit call of the paper (q ≤ 0.05, log2 ratio ≤ -1)
Details in all cases: compound concentration: 200 uM; treatment time: 3 h
[1] = target: USP34 (UniProt Q70CQ2)
Outline: (§1)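 HEK293T lysate (495 µg per sample, in Tris/CHAPS/IGEPAL buffer with protease inhibitors) was treated in triplicate with fragment at 200 µM or with DMSO for 3 h. It was then treated with Biotin-Ahx-Ub-VS (0.5 µM final) for 1 h. Labelled DUBs were NeutrAvidin-enriched, digested with LysC and trypsin, and run by diaPASEF LC-MS/MS. Spectronaut label-free quantities were global-median-normalised. Values are average log2 ratios fragment/DMSO by unpaired t-test, using proteins with ≥2 unique peptides.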

[2] = target: T1, USP36 (UniProt Q9P275)
T1 sequence (whole entry): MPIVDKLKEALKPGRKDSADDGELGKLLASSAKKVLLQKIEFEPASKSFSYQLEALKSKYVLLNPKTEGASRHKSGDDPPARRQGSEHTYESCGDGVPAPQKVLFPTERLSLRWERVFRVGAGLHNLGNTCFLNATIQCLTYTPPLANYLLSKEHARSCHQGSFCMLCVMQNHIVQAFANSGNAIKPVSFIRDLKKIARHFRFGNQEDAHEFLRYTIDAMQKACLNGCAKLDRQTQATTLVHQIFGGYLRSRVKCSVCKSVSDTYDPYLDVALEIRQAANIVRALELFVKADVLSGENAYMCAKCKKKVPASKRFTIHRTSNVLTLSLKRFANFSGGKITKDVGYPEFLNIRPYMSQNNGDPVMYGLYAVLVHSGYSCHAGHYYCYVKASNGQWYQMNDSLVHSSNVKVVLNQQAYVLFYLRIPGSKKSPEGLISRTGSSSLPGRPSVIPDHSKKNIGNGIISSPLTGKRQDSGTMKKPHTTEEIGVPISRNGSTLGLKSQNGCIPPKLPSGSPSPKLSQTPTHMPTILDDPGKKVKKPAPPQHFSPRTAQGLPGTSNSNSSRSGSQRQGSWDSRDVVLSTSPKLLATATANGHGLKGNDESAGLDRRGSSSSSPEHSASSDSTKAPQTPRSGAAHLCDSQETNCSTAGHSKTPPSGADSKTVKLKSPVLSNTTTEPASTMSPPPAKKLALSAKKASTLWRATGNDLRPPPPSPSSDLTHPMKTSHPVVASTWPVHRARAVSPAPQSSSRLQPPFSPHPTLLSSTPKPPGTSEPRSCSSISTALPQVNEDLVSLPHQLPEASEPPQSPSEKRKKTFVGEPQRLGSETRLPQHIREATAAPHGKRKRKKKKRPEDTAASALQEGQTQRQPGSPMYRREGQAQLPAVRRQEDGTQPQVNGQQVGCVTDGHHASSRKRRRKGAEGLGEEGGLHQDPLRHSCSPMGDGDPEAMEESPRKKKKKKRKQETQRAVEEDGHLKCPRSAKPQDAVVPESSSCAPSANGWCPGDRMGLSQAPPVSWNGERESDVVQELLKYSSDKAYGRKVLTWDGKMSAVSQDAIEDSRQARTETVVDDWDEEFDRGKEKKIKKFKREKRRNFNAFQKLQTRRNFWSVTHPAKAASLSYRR
Outline: as §1

[3] = target: T2, USP38 (UniProt Q8NB14)
T2 sequence (whole entry): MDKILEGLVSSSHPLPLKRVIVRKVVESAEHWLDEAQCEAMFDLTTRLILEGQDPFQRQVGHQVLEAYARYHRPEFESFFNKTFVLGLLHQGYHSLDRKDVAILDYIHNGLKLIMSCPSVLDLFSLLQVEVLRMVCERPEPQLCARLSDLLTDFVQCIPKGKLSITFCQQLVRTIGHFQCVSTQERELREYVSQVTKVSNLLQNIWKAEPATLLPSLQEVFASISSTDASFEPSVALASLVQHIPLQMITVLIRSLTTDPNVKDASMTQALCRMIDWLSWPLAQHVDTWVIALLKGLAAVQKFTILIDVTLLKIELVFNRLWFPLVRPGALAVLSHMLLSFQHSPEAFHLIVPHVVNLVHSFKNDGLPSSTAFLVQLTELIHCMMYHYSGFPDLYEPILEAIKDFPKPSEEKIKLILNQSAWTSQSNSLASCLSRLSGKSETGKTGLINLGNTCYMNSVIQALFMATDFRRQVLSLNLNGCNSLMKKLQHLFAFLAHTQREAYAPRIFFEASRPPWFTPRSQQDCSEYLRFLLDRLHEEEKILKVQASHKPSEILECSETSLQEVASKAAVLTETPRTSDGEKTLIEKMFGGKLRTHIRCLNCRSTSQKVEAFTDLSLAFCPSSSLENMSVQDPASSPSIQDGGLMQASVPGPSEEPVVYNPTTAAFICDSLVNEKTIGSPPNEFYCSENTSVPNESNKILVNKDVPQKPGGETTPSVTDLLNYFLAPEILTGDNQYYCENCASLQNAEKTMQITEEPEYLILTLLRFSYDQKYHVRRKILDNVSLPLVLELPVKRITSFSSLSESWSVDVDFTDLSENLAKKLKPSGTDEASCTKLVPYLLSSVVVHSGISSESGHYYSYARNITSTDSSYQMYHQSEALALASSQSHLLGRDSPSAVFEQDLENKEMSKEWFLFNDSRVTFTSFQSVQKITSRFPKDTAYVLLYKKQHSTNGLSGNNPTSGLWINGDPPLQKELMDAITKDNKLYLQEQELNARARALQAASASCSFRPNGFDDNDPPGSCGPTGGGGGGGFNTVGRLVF
Outline: as §1

[4] = target: T3, USP39 (UniProt Q53GS9)
T3 sequence (whole entry): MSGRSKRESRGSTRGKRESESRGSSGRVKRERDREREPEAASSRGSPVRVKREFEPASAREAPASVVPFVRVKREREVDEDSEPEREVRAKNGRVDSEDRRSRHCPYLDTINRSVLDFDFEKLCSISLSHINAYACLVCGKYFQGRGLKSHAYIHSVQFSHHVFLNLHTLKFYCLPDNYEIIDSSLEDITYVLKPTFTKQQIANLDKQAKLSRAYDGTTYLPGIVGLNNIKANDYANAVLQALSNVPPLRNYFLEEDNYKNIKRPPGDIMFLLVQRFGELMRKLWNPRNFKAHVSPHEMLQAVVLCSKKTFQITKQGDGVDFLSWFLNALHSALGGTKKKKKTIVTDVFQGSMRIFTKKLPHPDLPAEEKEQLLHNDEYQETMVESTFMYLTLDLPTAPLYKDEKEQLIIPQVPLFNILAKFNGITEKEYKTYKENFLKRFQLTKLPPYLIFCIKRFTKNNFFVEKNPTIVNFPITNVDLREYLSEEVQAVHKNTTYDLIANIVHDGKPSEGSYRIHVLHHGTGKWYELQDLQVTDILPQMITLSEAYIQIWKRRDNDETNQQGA
Outline: as §1

[5] = target: T4, USP4 (UniProt Q13107)
T4 sequence (whole entry): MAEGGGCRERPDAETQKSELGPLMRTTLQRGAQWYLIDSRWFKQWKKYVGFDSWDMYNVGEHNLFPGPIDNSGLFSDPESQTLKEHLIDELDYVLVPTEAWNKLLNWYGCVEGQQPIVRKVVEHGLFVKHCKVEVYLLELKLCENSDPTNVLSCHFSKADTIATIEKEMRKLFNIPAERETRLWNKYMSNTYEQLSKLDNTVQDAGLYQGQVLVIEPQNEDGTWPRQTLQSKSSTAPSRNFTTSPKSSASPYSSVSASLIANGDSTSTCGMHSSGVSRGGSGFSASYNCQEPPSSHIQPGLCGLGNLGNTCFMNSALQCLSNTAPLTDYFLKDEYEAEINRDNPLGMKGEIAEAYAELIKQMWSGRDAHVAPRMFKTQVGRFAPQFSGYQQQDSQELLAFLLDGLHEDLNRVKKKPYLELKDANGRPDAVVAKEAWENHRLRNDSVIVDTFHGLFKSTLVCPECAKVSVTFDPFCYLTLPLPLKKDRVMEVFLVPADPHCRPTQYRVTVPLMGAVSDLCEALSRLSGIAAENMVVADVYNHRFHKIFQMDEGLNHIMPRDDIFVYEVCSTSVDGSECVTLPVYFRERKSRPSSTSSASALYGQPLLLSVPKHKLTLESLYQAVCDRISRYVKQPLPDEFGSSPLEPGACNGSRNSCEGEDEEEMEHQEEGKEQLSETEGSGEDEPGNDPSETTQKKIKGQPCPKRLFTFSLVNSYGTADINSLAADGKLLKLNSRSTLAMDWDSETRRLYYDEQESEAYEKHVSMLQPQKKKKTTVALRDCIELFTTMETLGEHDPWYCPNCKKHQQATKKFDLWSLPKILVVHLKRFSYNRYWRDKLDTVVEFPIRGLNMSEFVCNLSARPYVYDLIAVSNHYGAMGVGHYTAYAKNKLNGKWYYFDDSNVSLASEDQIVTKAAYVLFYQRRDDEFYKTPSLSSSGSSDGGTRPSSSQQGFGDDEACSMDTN
Outline: as §1

Measured: log2 ratio of Biotin-Ahx-Ub-VS probe labelling

USP34, sequence (Q70CQ2 whole entry, the tested form may be a part): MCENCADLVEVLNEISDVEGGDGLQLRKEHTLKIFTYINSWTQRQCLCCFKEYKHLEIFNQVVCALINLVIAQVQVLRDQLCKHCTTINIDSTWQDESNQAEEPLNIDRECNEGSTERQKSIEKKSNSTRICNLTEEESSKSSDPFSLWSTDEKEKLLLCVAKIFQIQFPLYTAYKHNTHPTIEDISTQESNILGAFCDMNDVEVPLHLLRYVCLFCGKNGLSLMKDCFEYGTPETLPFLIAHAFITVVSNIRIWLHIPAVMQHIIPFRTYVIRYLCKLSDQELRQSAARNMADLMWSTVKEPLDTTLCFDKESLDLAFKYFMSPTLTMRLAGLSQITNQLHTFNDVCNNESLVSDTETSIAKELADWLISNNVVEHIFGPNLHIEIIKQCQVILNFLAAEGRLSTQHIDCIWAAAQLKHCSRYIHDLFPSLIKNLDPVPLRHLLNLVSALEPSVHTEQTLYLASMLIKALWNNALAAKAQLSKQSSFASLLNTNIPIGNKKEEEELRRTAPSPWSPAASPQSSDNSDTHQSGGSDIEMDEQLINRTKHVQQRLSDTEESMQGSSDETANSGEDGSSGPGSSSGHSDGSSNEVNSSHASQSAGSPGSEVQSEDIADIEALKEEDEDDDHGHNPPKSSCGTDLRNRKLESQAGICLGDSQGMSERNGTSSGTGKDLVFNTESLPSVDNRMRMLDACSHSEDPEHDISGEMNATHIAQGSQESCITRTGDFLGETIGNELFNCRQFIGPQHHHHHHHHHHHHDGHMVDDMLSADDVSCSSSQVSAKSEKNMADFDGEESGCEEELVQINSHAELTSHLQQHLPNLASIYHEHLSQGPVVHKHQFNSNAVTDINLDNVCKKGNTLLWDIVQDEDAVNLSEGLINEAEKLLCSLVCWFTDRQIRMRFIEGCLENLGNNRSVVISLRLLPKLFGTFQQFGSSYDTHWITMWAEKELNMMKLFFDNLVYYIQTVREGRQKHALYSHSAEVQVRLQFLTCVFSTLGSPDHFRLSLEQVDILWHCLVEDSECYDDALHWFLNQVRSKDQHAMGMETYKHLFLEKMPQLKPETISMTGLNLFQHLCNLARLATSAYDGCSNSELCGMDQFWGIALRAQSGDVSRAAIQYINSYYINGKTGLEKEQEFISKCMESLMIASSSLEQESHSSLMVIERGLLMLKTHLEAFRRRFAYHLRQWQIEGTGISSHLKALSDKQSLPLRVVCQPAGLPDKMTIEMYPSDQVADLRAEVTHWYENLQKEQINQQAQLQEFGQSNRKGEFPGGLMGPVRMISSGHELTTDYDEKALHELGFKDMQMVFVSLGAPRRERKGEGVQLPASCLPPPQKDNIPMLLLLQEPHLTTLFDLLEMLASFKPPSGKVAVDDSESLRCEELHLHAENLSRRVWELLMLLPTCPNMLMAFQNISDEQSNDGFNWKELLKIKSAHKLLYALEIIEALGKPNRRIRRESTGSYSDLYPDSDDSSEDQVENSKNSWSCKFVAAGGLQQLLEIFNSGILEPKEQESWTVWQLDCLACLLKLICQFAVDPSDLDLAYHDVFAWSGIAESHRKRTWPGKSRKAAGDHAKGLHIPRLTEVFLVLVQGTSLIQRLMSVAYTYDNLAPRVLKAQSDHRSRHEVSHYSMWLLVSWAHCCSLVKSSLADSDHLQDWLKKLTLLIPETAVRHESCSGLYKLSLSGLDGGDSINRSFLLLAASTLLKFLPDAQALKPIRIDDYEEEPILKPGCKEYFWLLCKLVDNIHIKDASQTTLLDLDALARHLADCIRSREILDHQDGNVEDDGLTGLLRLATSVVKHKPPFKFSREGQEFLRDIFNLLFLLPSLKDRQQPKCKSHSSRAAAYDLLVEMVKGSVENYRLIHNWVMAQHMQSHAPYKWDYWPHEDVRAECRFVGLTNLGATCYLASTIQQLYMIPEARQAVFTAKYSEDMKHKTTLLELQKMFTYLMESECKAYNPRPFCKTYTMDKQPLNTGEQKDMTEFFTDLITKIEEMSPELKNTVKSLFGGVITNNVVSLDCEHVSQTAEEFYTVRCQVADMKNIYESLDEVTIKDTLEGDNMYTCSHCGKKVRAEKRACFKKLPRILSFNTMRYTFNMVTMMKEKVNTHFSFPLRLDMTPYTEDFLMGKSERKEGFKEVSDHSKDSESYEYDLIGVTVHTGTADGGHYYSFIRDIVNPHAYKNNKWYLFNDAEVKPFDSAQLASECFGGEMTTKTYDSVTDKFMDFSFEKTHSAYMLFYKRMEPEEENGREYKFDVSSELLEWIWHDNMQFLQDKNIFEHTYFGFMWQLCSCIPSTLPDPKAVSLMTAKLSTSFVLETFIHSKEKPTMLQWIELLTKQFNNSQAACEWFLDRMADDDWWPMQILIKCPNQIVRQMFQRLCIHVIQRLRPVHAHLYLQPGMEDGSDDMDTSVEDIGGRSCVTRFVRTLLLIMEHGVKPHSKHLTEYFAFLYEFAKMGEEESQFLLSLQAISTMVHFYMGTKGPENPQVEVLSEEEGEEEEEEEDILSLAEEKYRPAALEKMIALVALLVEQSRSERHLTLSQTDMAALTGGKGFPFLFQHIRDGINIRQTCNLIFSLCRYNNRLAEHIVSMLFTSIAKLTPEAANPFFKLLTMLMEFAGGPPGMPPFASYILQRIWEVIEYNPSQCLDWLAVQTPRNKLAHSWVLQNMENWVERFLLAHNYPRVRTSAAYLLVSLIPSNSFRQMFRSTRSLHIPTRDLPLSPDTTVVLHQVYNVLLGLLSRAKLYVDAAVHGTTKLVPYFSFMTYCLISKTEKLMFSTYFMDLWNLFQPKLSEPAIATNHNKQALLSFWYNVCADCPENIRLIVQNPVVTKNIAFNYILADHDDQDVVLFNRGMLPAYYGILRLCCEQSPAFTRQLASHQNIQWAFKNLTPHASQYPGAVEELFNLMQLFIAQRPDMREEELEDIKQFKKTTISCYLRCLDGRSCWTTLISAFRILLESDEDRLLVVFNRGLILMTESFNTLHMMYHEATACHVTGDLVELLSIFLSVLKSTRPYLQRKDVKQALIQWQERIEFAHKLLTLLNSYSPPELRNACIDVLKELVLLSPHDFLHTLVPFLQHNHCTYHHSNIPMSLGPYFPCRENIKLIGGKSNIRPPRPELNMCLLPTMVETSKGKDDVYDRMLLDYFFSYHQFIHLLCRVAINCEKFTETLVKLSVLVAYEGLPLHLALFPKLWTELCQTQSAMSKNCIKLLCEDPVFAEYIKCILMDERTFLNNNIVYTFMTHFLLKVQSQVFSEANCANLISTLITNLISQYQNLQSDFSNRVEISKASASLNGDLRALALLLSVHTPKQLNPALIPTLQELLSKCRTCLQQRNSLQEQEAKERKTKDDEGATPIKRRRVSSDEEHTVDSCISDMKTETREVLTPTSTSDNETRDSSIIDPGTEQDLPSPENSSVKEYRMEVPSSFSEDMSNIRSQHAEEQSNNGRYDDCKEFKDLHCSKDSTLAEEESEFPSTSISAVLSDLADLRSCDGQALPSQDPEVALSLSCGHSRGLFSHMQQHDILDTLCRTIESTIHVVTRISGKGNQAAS

N#Cc1ccccc1N1CCN(C(=O)CCl)CC1
inactive: [1] -0.549 | [2] -0.232 | [3] -0.312 | [4] 0.399 | [5] -0.61
